# Reference: PubChem BioAssay AID2102 (Southern Research Specialized Biocontainment Screening …, 2009)
# Screen size: about 1,100 compounds; about 210 (19%) were called active. No rule for the calls is given here. These entries were drawn from the full list. Entries with a potency or affinity are not part of this list.
# Assay: host cell cytotoxicity, dose response, cytotoxicity control for SV40 T antigen inhibitor project, selected hits (AID 2102);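 also: cells exposed to compounds for 72 hours; 100% = mean of untreated cell control wells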
# Conditions: Host cell viability cytotoxicity counter-screen; series mostly up to 50 µM; viability: at the top concentration
SMILES,viability,outcome
O=c1cc(-c2ccc(O)c(O)c2)oc2c(C3O[C@H](CO)[C@@H](O)[C@H](O)[C@H]3O)c(O)cc(O)c12 (stereo partly drawn),98.5% (inactive),–
O=c1cc(-c2ccc(O)c(O)c2)oc2cc(O)c(C3OC(CO)C(O)C(O)C3O)c(O)c12 (stereo not drawn),97.3% (inactive),–
COc1cc(/C=N\NC(=O)CNC(=O)c2cccc([N+](=O)[O-])c2)ccc1O,97.5% (inactive),–
Nc1ccc(OCCCc2c(N)nc(N)nc2N)cc1,110% (inactive),–
COc1ccccc1NC(=O)Oc1ccc(NC(=O)c2ccco2)cc1,101% (inactive),–
Cc1cccc(/C=N/n2c(-c3ccncc3)n[nH]c2=S)c1,92.2% (inactive),–
S=c1[nH]nc(-c2ccc(Cl)cc2)n1/N=C/C=C/c1ccco1,93% (inactive),–
Oc1ccc(-c2cn3ccccc3n2)cc1O,136% (inactive),–
C1=Cc2ccccc2Nc2ccccc21,109% (inactive),–
C[C@@H]1O[C@@H](OC2C(O)C(OCCc3ccc(O)c(O)c3)OC(CO)C2OC(=O)/C=C/c2ccc(O)c(O)c2)[C@H](O)[C@H](O)[C@H]1O (stereo partly drawn),99.6% (inactive),–
CCOc1cc(/C=C2\N=C3CCCCCN3C2=O)ccc1O,107% (inactive),–
Cc1nc(N)sc1N=Nc1c(C)n(C)n(-c2ccccc2)c1=O,103% (inactive),–
O=Cc1sc(=O)n(Cc2cccc(C(=O)O)c2)c1Cl,102% (inactive),–
CN=c1scc(C)n1/N=C/c1ccc(O)cc1O,83.5% (inactive),–
CC(C)(C)OC(=O)N/N=C/c1ccc(N2CCOCC2)s1,105% (inactive),–
O=C(CSc1nc2ccccc2c(=O)[nH]1)c1ccc(O)c(O)c1,91.3% (inactive),–
O=C(O)c1cc(S(=O)(=O)O)cc(Nc2c3ccccc3nc3ccccc23)c1O,104% (inactive),–
CN(C)c1ccc(NC(=O)CSc2nnc(-c3cnccn3)n2C)cc1,103% (inactive),–
O=C1Nc2ccccc2/C1=N\N=C\c1ccc(O)c(O)c1,82.8% (inactive),–
C/C(CC(=O)Nc1ccc(N(C)C)cc1)=N\NC(=O)c1ccc(Cl)cc1Cl,96.1% (inactive),–
CN(C)c1ccc(Nc2cc(Cl)ncn2)cc1,83.5% (inactive),–
O=C(N/N=C/c1ccc(O)c(O)c1)c1cccc(S(=O)(=O)N2CCCC2)c1,107% (inactive),–
COc1ccc(/C=N\NC(=O)c2ccc(=O)[nH]n2)cc1O,124% (inactive),–

SMILES,viability,outcome
N=C1/C(=C/c2ccc(Br)o2)C(=O)N=C2SC(CC(=O)N3CCCC3)=NN12,93.3% (inactive),–
CN1CN(C)c2cccc3cccc1c23,102% (inactive),–
CCOc1ccc(S(=O)(=O)Nc2cc(Sc3ncn[nH]3)c3oc(=O)sc3c2)cc1,80.8% (inactive),–
COc1ccc(C2=CC3=C(Br)C(=O)C(C)(OC(=O)c4ccc(Cl)nc4)C(=O)C3=CO2)cc1 (stereo not drawn),90.3% (inactive),–
CCOc1ccccc1NC(=S)N1CCN(c2ccc(O)cc2)CC1,93.7% (inactive),–
O=C(NC(=S)N1CCN(c2ccc(O)cc2)CC1)c1cccs1,105% (inactive),–
COc1cc(/C=N/NC(=O)CNC(=O)c2ccco2)ccc1O,124% (inactive),–
O=C(COc1cccnc1[N+](=O)[O-])c1ccc(Cl)s1,134% (inactive),–
CN(C)c1ccc(NC(=O)c2cccc(N3C(=O)CCC3=O)c2)cc1,106% (inactive),–
O=C(O)[C@H]1CCCC[C@H]1C(=O)Nc1ccc(Nc2ccccc2)cc1,107% (inactive),–
CCOc1ccc(-c2nc(=S)[nH][nH]2)cc1,98.2% (inactive),–
COc1ccc(/C=N/NC(=O)c2cc(O)c(O)c(O)c2)cc1Cn1cc([N+](=O)[O-])cn1,92% (inactive),–
C=CCNC(=S)Nc1ccc(N(C)C)cc1,97.9% (inactive),–
COc1cc(/C=N/NC(=O)c2ccc(Cn3cc([N+](=O)[O-])cn3)o2)cc(Br)c1O,96.9% (inactive),–
CCc1cc(C(=O)N/N=C/c2ccc(O)cc2)c2ccccc2n1,113% (inactive),–
COc1cc(/C=N/NC2=NCCCCC2)ccc1O,107% (inactive),–
ClC(Cl)(c1nnnn1-c1ccccc1)c1nnnn1-c1ccccc1,90.6% (inactive),–
Oc1ccc(C2CNCCc3c2cc(O)c(O)c3Cl)cc1 (stereo not drawn),95.4% (inactive),–
S=c1[nH]nc(-c2n[nH]c3c2CCC3)n1/N=C/C=C/c1ccco1,92.4% (inactive),–
COc1cc(/C=N/NC(=O)CCn2nnc3ccccc32)ccc1O,98% (inactive),–
CC(C)C(=O)Nc1ccc(O)c(-c2csc(N)n2)c1,104% (inactive),–
Cc1cc2cc3c(N)[nH]nc3nc2cc1C,104% (inactive),–
CN(C)C(=S)Nc1ccc(N2CCOCC2)cc1,101% (inactive),–

SMILES,viability,outcome
O=S(=O)(c1ccc(NC(=S)N/N=C/c2ccc(O)c(O)c2)cc1)N1CCOCC1,95% (inactive),–
Oc1ccc(NC(=S)Nc2ccccc2)cc1,–,inactive
O=C1/C(=C/C=C/c2ccco2)SC(=S)N1NS(=O)(=O)c1ccccc1,110% (inactive),–
O=C(CN1C(=O)/C(=C/c2ccco2)SC1=S)Nc1ccc(O)c(C(=O)O)c1,105% (inactive),–
CCCCCCNC(=O)N[C@H](C(=O)NCCC[C@H]1CN2C(=NC[C@H]2C)N1CCC(c1ccccc1)c1ccccc1)C(C)O (stereo partly drawn),94.3% (inactive),–
COc1ccc(/C=N/Nc2nc(N3CCCC3)nc(N3CCCC3)n2)cc1O,113% (inactive),–
COc1cc(CNc2ccc3c(c2)OCCO3)ccc1OCC(N)=O,91.7% (inactive),–
COc1cccc(C=Nc2ccc(N3CCOCC3)cc2)c1O,108% (inactive),–
Cc1nn(-c2ccccc2)c2[nH]c(=O)c(CNc3ccc(N4CCOCC4)cc3)cc12,88.7% (inactive),–
Cc1cc(C)nc(SSc2nc(C)cc(C)n2)n1,92.6% (inactive),–
CN1C=CC=C/C1=C(\C#N)c1nc2ccccc2[nH]1,129% (inactive),–
Cc1ccc(NC(=O)CN2C(=O)N/C(=C/c3cccn3-c3ccc(C(=O)O)cc3)C2=O)cc1,125% (inactive),–
O=Cc1cccn1-c1ccc(O)cc1,101% (inactive),–
O=C(O)C1Nc2c(O)cc(Cl)c([N+](=O)[O-])c2C2C=CCC12 (stereo not drawn),112% (inactive),–
CN(C)c1ccc(NC(=O)CSc2nc3c(c(=O)[nH]2)CCCC3)cc1,89.6% (inactive),–
CC1=NOC(=O)/C1=C\c1ccc(-c2ccc(Cl)c(C(=O)O)c2)o1,98.5% (inactive),–
O=C1C(=Cc2ccc(Br)o2)C(=O)c2ccccc21,107% (inactive),–
O=C1ON=C(c2ccccc2)/C1=C\c1ccco1,99.4% (inactive),–
Cc1ccc(C2=NOC(=O)/C2=C\c2ccc(C)o2)cc1,95.6% (inactive),–
Nc1nc[nH]c(=O)c1N=Cc1ccccc1,104% (inactive),–
O=C(c1ccco1)N1CCCC(Nc2ccc3c(c2)OCCO3)C1 (stereo not drawn),88.8% (inactive),–
O=C(c1ccc2ccccc2c1)N1CCN(c2ccc(O)cc2)CC1,92.7% (inactive),–
c1cncc(CNc2ccc3c(c2)OCO3)c1,101% (inactive),–

SMILES,viability,outcome
N#C/C(=C\c1ccc(O)c(O)c1)C(=O)c1ccc(O)c(O)c1,99.4% (inactive),–
CCOC(=O)c1ccc2c(c1)C1C=CCC1C(C(=O)O)N2 (stereo not drawn),108% (inactive),–
Oc1ccc(/C=N/NC(=S)NCC2CCCO2)cc1 (stereo not drawn),91% (inactive),–
COc1ccc(-c2nc(O)c3cnccn23)cc1,100% (inactive),–
CCN(CC)c1ccc(NC(=O)c2ccccc2F)cc1,85.1% (inactive),–
CCN(CC)c1ccc(NC(=O)c2ccco2)cc1,100% (inactive),–
CC(=O)Nc1ccc(OC(=O)C(CCS(C)(=O)=O)N2C(=O)c3ccccc3C2=O)cc1 (stereo not drawn),103% (inactive),–
Oc1cc(O)cc(/C=C/c2ccc(O)c(O)c2)c1,105% (inactive),–
O=C(O)/C=C/c1ccc(O)c(O)c1,104% (inactive),–
COc1cc(/C=N/NC(=O)C(C)n2nnc3ccccc32)ccc1O (stereo not drawn),102% (inactive),–
O=C(N/N=C/c1ccc(OC(=O)c2ccco2)cc1)c1ccc[n+]([O-])c1,107% (inactive),–
Oc1ccc(O)c(-c2cnns2)c1,100% (inactive),–
O=C1CC(c2ccc(O)c(O)c2)Oc2c1ccc(O)c2O (stereo not drawn),104% (inactive),–
CC1=C(C)CS(=O)N(S(=O)(=O)c2ccc(Cl)cc2)C1 (stereo not drawn),103% (inactive),–
COc1cc(/C=N/Nc2nc3ccccc3[nH]c2=O)ccc1O,111% (inactive),–
COc1cc(-c2nnc(SCc3cc(=O)oc4cc(O)c(O)cc34)o2)cc(OC)c1OC,82.7% (inactive),–
COc1cccc(-n2c(=O)c3ccccc3n3c(=S)[nH]nc23)c1,84.8% (inactive),–
CCN(CC)CCN1C(=O)C(=O)/C(=C(/O)c2ccc(C)cc2)C1c1cccnc1 (stereo not drawn),121% (inactive),–
CN=C1S/C(=C\c2ccc(O)c(OC)c2)C(=O)N1C,98.9% (inactive),–
Cc1occc1C(=O)N/N=C/C=C/c1ccc(N(C)C)cc1,91.2% (inactive),–
COc1cc(/C=C2/C(=O)NN(c3ccc(Cl)c(Cl)c3)C2=O)cc([N+](=O)[O-])c1O,98% (inactive),–
Cc1ccc(/C=N\NC(=O)COc2ccc(C)cc2[N+](=O)[O-])cc1,88.8% (inactive),–
CC(=O)CC1OC(=O)C(Br)=C1NCc1ccccc1 (stereo not drawn),98.4% (inactive),–

SMILES,viability,outcome
O=c1[nH]sc2ccccc12,101% (inactive),–
CN(C)c1ccc(NC(=S)NCC2CCCO2)cc1 (stereo not drawn),95% (inactive),–
Cc1[nH]c2ccccc2c1-c1csc(NC(=O)CSCC(=O)O)n1,113% (inactive),–
O=C1COc2ccc(N3C(=O)C=CC3=O)cc2N1,126% (inactive),–
COc1cc(/C=C2\C(=N)N3N=C(S(C)(=O)=O)SC3=NC2=O)ccc1OS(=O)(=O)c1ccc(C)cc1,98.1% (inactive),–
Cc1cc(-c2n[nH]c(=S)n2/N=C/c2c[nH]c3ccccc23)n[nH]1,92.8% (inactive),–
Cc1ccc2cc3c(N)[nH]nc3nc2c1,104% (inactive),–
COC(=O)CSc1nnc(CNc2ccc(OC)cc2)n1C,101% (inactive),–
C=CS(=O)c1sc(Cl)c(N2CCOCC2)c1[N+](=O)[O-] (stereo not drawn),102% (inactive),–
Cc1ccc2oc(=O)c(/C=C(\O)CC(C)C)nc2c1,115% (inactive),–
Nc1ccc(Nc2nc3ccccc3[nH]2)cc1,104% (inactive),–
CCOC(=O)C1=C(C)N(c2ccccc2)C(=O)/C1=C\c1ccc(O)c(OC)c1,83% (inactive),–
COc1ccc(NC2CCCN(C(=O)c3c(C)noc3C)C2)cc1 (stereo not drawn),110% (inactive),–
COc1cc(/C=N/Nc2ccccn2)ccc1O,81.3% (inactive),–
Oc1ccc(/C=N/Nc2ccc(Cl)nn2)cc1O,82.1% (inactive),–
C=CCNC(=S)NNC(=O)c1cc(O)ccc1O,107% (inactive),–
CCOc1cc(C(c2c(O)nc(SC)[nH]c2=O)c2c(O)nc(SC)[nH]c2=O)ccc1O,116% (inactive),–
CCOc1ccc(NCc2nnc(SCC(=O)Nc3cc(C)on3)n2-c2ccc(OC)cc2)cc1,84.5% (inactive),–
COc1ccc(CNc2ccc(N3CCOCC3)cc2)cc1,93.2% (inactive),–
CC(=O)N1CCN(c2ccc(NCc3ccc(C)s3)cc2)CC1,86.7% (inactive),–
Cc1ccc(CNc2ccc(N3CCOCC3)cc2)cc1,98.8% (inactive),–
